Screens (PubChem)
Most compounds without a hit are left out; they make up all but 8.1% or so of the library.
KB-3-1 cytotox – KB-3-1 parental cell cytotoxicity; KB-3-1 viability, CellTiter-Glo ATP luminescence, 72 h; Potency, µM (highest dose often 46.1 µM), most hits filed as cytotoxic; 1.4% of 400,000 active; also: % is scaled to controls: 0 for no effect and ±100 for the full control effect; nearly all actives have a fitted effect of over 60% in size
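Luminescent ATP read-out (CellTiter-Glo) measures survival of drug-naive KB-3-1 cells after 72 h compound exposure at 37 °C. Titration series was screened from lowest to highest concentration, with DMSO vehicle plates as background controls.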
ELG1 repair inh – ELG1-dependent DNA repair inhibition; HEK293T ELG1-luciferase reporter, luminescence, 16 h; DNA damage induced by 5-fluorouridine; Potency, µM (highest dose often 46.1 µM), for the others: at the top dose activity change, negative = inhibition, actives largely listed as inhibitors; 2.3% of 330,000 active; AID 504467; also: % is scaled to controls: 0 for no effect and ±100 for the full control effect; nearly all actives have a fitted effect of over 55% in size
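Reporter activity after DNA damage by 5-fluorouridine is monitored. Compound-treated cells incubate 16 hr at 37 °C, then ONE-Glo is added for 30 min before luminescence reading.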
MCF10A rerep – inducers of DNA re-replication in MCF 10A breast cells; MCF 10A DNA re-replication, Hoechst nuclear intensity, 48 h; Potency, µM (highest dose often 46.1 µM), for inactives: top-dose activity, positive = re-replication, actives largely listed as activators; 2.9% of 350,000 active; also: % of control where 0% means no effect; nearly all actives have a fitted effect of over 50% in size
KB-V1 cytotox – kills drug-selected multidrug resistant KB-V1 cells; KB-V1 MDR cells viability, CellTiter-Glo, 72 h; Potency, µM (highest dose often 46.1 µM), hits mostly cytotoxic; 3.4% of 400,000 active; AID 1347076; also: % is scaled to controls: 0 for no effect and ±100 for the full control effect; nearly all actives have a fitted effect of over 60% in size
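qHTS viability screen in drug-selected KB-V1 MDR cells: 72 h compound treatment at 37 degrees C, ATP luminescence end point.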
SW480 rerep – induces DNA re-replication in SW480 colon adenocarcinoma cells; SW480 DNA re-replication, Hoechst DNA content imaging, 48 h; 1.8% of 340,000 active; AID 624297; Potency, µM (titrated, usually from 46.1 µM), for inactives: top-dose re-replication activation, most hits filed as activators; also: % of control where 0% means no effect; nearly all actives have a fitted effect of over 55% in size
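Image-based read-out: total Hoechst fluorescence of nuclei (405 nm excitation, 500-530 nm emission), with hits raising the fraction of high-intensity nuclei. SW480 colon cells incubated 48 hr with compounds at 37 C.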
An asterisk follows results filed as active; i = inactive; ? = inconclusive; · = no result given; ! = repeats disagree; [ ] = dose if it differs, or a comment. Calls follow the shape of the dose curve; as a rule, active = well fitted curve in the direction sought with a large enough effect; inconclusive = small, poorly fitted or top-dose-only effect, or another doubt; inactive = no such curve, though single readings can be large; an effect the other way counts as inactive or inconclusive. Potency is read from the fitted curve at half-maximal effect.

SMILES	KB-3-1 cytotox	ELG1 repair inh	MCF10A rerep	KB-V1 cytotox	SW480 rerep
Cc1cc2c(cc1S(=O)(=O)C(C)CC(=O)NC1CCC(C)CC1)OCC(=O)N2 (stereo unspecified)	i	·	·	i	·
Cn1cnc([N+](=O)[O-])c1S(=O)(=O)Oc1ccccc1	?	·	7.31µM*	?	4.11µM*
Cc1cc(C)cc(-n2c3ccc(NC(=O)Cc4cccc5ccccc45)cc3c(=O)n2C)c1	5.17µM*	·	·	?	·
COc1ccc(OC)c(-c2nnc3n(Cc4ccc(C)cc4)c(=O)c4ccccc4n23)c1	i	·	·	i	·
CCOC(=O)NC1CCc2cc(OC)c(OC)c(OC)c2-c2ccc(SC)c(=O)cc21 (stereo unspecified)	0.164µM*	·	?	0.231µM*	0.0366µM*
O=C(Nc1ccc(S(=O)(=O)NC2=NCCCCC2)cc1)c1ccccc1Cl	i	-2.3%	1.5%	i	-1.3%
COc1ccc(CN2C(=O)c3ccccc3C(/C=N\OCc3ccc(F)cc3)C2=O)cc1 (stereo unspecified)	?	12.3%	7.1%	16.4µM*	-1.4%
Cc1ccccc1N1C(=O)c2ccccc2N2C(=O)c3ccccc3C12 (stereo unspecified)	i	?	3.6%	i	-5.4%
COc1ccc(/C=C/C(=O)NC(=S)Nc2ccccc2)cc1OC	i	?	17.2%	i	18.4µM*
COC(=O)c1cccc(S(=O)(=O)N2CCC(c3nc4ccccc4o3)CC2)c1	i	?	13.2%	i	-8.4%
CC1CCN(CCCNC(=O)c2cc3c(s2)-c2ccccc2OC3)CC1	23.1µM*	10.5%	5.8µM*	i	84.1%
CCOc1cccc(/C=N/NC(=O)c2cc(C3CC3)[nH]n2)c1O	?	2.59µM*	2.4%	i	?
COc1cc(OC)cc(C(=O)NNC(=O)C(CCC(N)=O)NS(=O)(=O)c2ccc(Cl)cc2)c1 (stereo unspecified)	i	·	-2.5%	i	-12.4%
C=CCC(Nc1ccccc1)C12C=CC(O1)C(C(=O)OC)=C2C(=O)OC (stereo unspecified)	18.4µM*	-6.2%	12.6µM*	?	?
Cn1c(C(=O)N(Cc2ccccc2)Cc2cccs2)cc2sccc21	i	-16.9%	16.4µM*	14.6µM*	14.2%
COc1ccc(N2CCN(C(=O)c3ccc(C)c(NC(=O)c4nsc5ccccc45)c3)CC2)cc1	i	·	·	i	·
CC(=O)c1ccc(-c2c(CCO)sc3ccccc23)cc1	i	·	·	?	·
COc1ccc(NC(=S)N/C(=N/CS(=O)(=O)c2ccccc2)c2ccccc2)cc1	i	?	16.4µM*	i	?
c1ccc(N2CCCCC2)c(Nc2nc3ccccc3n3cnnc23)c1	?	?	11.6µM*	i	-75.6%
Cc1ccc(OCC(=O)Nc2ccccc2N2CCOCC2)c(C)c1	i	?	20.4%	i	7.2%
COc1ccc2cc(CN(CC3CCCO3)C(=O)Nc3ccccc3)c(=O)[nH]c2c1 (stereo unspecified)	?	18.3µM*	-4.1%	i	-11.5%
CCCC1S/C(=N/N=C/c2ccc(OC)cc2)N(Cc2ccccc2)C1=O (stereo unspecified)	i	-4.3%	?	i	-3.3%[9.22 µM]
CCc1cc(CNC(=O)C2CCC(=O)N(Cc3ccccc3F)C2)on1 (stereo unspecified)	i	·	·	i	·
CCC(=O)/C=C1\Sc2ccc(OC)cc2N1CC	?	?	23.3%	14.6µM*	-3.9%
Cc1ccc(OC(=O)c2cc(-c3ccc4c(c3)OCCO4)on2)cc1C	i	·	·	i	·
SMILES	KB-3-1 cytotox	ELG1 repair inh	MCF10A rerep	KB-V1 cytotox	SW480 rerep
CCc1ccccc1NC(=O)C1=CN2CCS(=O)(=O)N=C2C=C1	i	13.5%	-0.1%	i	-1.0%
CCOc1ccc(NS(=O)(=O)c2ccc3[nH]cc(C(=O)N4CCCC4)c(=O)c3c2)cc1	i	·	·	i	·
O=C(NN=C1CCCCCC1)c1cc(-c2ccccc2)nc2ccccc12	?	5.2%	16.4µM*	i	5.1%
Cc1cc(SCC(=O)c2ccc(O)c(O)c2)n2nc(C)c(-c3ccccc3)c2n1	?	?	?	?	7.31µM*
C#CCSC1=C(C#N)C(c2cccs2)C(C(=O)OCC)=C(C)N1 (stereo unspecified)	i	-27.0%	14.3%	10.3µM*	3.5%
Cc1ccc(S(=O)(=O)N(C)c2ccccc2C(=O)N2CCOCC2)cc1	·	5.8%	4.8%	·	-0.8%
CCOC(=O)C1=C(c2ccccc2)NC(SC)=C(C#N)C1c1cccnc1 (stereo unspecified)	i	-19.8%	21.3%	i	?
COc1cccc(OCC(=O)N(C)Cc2nc(-c3cccc(C)c3)no2)c1	i	-15.2%	4.2%	23.1µM*	-6.6%
COc1ccc(-c2cc(C(F)(F)F)nc(N3CCCCCC3)n2)cc1	i	-5.6%	23.1µM*	i	2.0%
COc1ccc(C(=O)NC(C)c2nc3ccccc3n2C)cc1OC (stereo unspecified)	i	3.6%	2.8%	i	-3.7%
CC(C)c1cc(Cn2c3ccccc3c(=O)n2C(C)Cn2cc(C3=CCCCC3)nn2)on1 (stereo unspecified)	i	·	·	?	·
O=S(=O)(Nc1nc2ccccc2nc1Nc1cccc(S(=O)(=O)N2CCCCC2)c1)c1ccccc1	14.6µM*	?	?	7.31µM*	14.3%
CC(=O)Nc1cc(-c2ccncc2)cn2c(-c3ccccc3)cnc12	i	·	·	i	·
Cc1ccc(Cl)c(NC(=O)CCl)c1Cl	23.1µM*	-22.0%	4.4%	i	10.6%
O=C(Nc1cccc2ncccc12)c1ccc([N+](=O)[O-])o1	i	?	4.61µM*	?	1.46µM*
CCOC(CCn1c(SCc2cccc([N+](=O)[O-])c2)nc2ccccc2c1=O)OCC	i	?	14.7%	i	6.2%
Fc1cccc(-c2nc(-c3ccncc3)no2)c1	i	·	·	i	·
Cc1ccc(CC(=O)Nc2ccc(C(=O)N3CCOCC3)cc2)cc1	i	-1.0%	-13.9%	i	-34.2%
COc1ccc(C2=NOC(C(=O)N3CCCCCC3)C2)cc1OC (stereo unspecified)	i	5.0%	-6.7%	18.4µM*	-7.3%
S=C(NCc1ccccc1)NCc1ccccc1	i	0.0%	?	i	20.6µM*
CCOc1cccc(C(=O)Nc2cccc(-c3nnc(-c4ccccc4)o3)c2)c1	i	9.2µM*	?	i	?
Cc1ccc(N(C)S(=O)(=O)c2cccc(C(=O)NCC(c3cccs3)N3CCOCC3)c2)cc1 (stereo unspecified)	i	-10.2%	5.7%	i	?
Cc1ccc2sc(-c3ccc(NC(=O)/C=C\C(=O)O)cc3)nc2c1	i	?	23.1µM*	i	?
COC(=O)C1=CN(Cc2cccs2)C=C(C(=O)OC)C1c1cccc(Cl)c1	i	?	7.31µM*	?	?
